Redox H2O2 prof: compounds producing H2O2 with reducing agent – biochemical, NIH compound library profiling, artefact control for MLSCN library redox annotation, primary screen | DTT-dependent redox cycling H2O2, phenol red/HRP absorbance; 100% = 100 µM peroxide control, 0% = buffer | activation, % at 10 µM | 0.03% of 200,000 active;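 active = activation of at least 50% relative to the plate's high and low controls in the primary single-dose screen; inactive = activation below 50%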;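 also: compound incubated with DTT at 0.8 mM final as the reducing agent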
zVAD death inh: L929 zVAD cell death inhibition; L929 zVAD necroptosis rescue, ATP luminescence, 24 h; with zVAD 60 µM; AID 1377; viability rescue, % at 10 µM; 0.38% of 220,000 active;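 active = activation, scaled between plate controls, above about 75%, limit read from the data; inactive = activation under that limit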;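 also: 0% = zVAD with DMSO and 100% = DMSO alone without zVAD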
WT yeast gro inh: growth inhibition of WT yeast, mitochondrial fusion screen; mitochondrial fusion phenotypic screen, WT strain; 2.1% of 190,000 active; inhibition, % at 10 µM; in the data active = inhibition above about 58%; tested in S. cerevisiae
TNF death inh: inhibitors of TNF-alpha induced necroptosis in Jurkat FADD-/- cells; Jurkat FADD-/- TNF necroptosis rescue, ATP luminescence, 24 h; 0 = TNF only, 100 = no-TNF cells; 0.068% of 220,000 active; activation (protection from cell death), % at 10 µM;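 active = activation, meaning protection from cell death, of at least 50% relative to plate controls; inactive = activation below 50%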;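 also: necroptosis triggered by 40 ng/mL TNF-alpha added together with compound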
PKD1 kinase inh: blocks activity of human protein kinase D1; inhibition, % (concentration not given with the values); Q15139; PKD1 kinase fluorescence polarization assay; 0.056% of 200,000 active; AID 797; in the data active = inhibition above about 50%
Target sequence (Q15139 whole entry, looked up): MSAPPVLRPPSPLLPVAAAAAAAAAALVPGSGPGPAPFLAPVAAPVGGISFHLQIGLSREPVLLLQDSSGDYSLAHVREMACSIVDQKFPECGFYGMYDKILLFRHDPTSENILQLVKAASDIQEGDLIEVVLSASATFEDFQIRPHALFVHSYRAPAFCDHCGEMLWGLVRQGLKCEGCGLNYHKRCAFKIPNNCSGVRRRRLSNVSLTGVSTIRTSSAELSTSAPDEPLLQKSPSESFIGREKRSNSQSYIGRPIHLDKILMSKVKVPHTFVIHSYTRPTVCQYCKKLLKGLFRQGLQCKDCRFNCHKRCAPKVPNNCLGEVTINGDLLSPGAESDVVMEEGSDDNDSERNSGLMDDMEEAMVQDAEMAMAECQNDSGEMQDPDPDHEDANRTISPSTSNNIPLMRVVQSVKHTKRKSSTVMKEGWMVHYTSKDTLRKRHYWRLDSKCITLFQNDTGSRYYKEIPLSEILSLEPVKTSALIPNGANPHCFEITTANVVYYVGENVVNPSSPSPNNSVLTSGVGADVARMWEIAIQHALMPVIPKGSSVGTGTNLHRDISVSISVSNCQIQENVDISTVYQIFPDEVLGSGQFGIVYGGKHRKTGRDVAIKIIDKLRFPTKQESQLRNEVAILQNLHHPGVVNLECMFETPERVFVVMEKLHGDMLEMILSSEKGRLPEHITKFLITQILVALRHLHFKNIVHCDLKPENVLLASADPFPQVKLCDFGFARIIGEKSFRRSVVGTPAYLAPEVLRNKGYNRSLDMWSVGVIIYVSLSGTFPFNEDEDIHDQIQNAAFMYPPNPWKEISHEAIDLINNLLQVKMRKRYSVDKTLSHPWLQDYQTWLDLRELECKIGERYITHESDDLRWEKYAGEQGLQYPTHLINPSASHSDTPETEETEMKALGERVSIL
PERK inh: inhibitors of human PERK kinase; Q9NZJ5; CHO PERK-DD fusion, SEAP luminescence translation reporter; inhibition, % at 5.6 µM; 0.17% of 220,000 active; AID 1416;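 active = inhibition above the mean inhibition of all tested compounds plus 3 SD, set separately per screening campaign, cut at about 2.9% in these data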;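 also: PERK kinase domain activated by AP20187 dimerizer at 100 nM; 0% = DMSO with dimerizer and 100% = rapamycin at 8.4 µM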
Active calls of the source: *; · = no result given. In the library only some 2.4% were active in any assay of this set; here they are far more common.

SMILES	Redox H2O2 prof	zVAD death inh	WT yeast gro inh	TNF death inh	PKD1 kinase inh	PERK inh
O=[N+]([O-])c1ccc(Nc2cccc(F)c2)nc1	0	3	7	70*	1	-1
Cc1ncc(CO)c(/C=N/NC(=O)c2cc3c(s2)CCCC3)c1O	0	64	-7	-8	2	0
COc1ccc(N=Nc2n(C)c3ccccc3[n+]2C)cc1	·	-3	·	-25	·	3.4*
CCC(C)c1ccc(NC(=S)NC2CCN(Cc3ccccc3)CC2)cc1 (stereo not drawn)	0	12	75*	-8	6	-1
COc1ccc(C(=O)/C=C/c2ccc(O)cc2)c(O)c1CC=C(C)C	0	7	87*	-3	-4	1
Oc1ccccc1CN(Cc1ccco1)CC(O)COCc1ccc(Cl)cc1 (stereo not drawn)	0	0	68*	0	-6	-1
Cc1nc(NCc2cccnc2)c2c3c(sc2n1)CCCC3	-1	11	-7	0	-6	-1
CC(=O)c1ccc(N/N=C(/C(N)=O)C2=NC(C)(C)Cc3ccccc32)cc1	0	74	2	-12	1	-1
O=C(Nc1ccc([N+](=O)[O-])cc1)Nc1nc(-c2ccc(Cl)s2)cs1	0	2	87*	2	-14	0
N#CCC(=N)N1CCN(c2ccc(F)cc2)CC1	-1	-1	18	1	-2	0
Cc1ccc(CS/C(Nc2ccccc2C)=C(\C#N)C(N)=O)c(C)c1	0	1	5	2	12	-1
CCOC(=O)c1cnc(SCCN2CCOCC2)nc1N	-1	9	10	1	6	0
O=C(Cn1nnc(-c2cccs2)n1)NCc1ccccc1	0	0	2	1	-2	1
CC(C)C(=O)NNC(=O)c1cc2sccc2s1	·	2	·	4	·	1
CC1(C)Cc2ccccc2C(/C(=N\Nc2cccc(Cl)c2)C(N)=O)=N1	0	9	60*	3	-6	0
Cc1cc(=O)oc2cc(OCCSCCN3CCCCC3)ccc12	·	0	·	-1	·	0
CCCCCCCCOC(=O)c1nc(Cl)c(Cl)c(N)c1Cl	0	1	69*	1	-8	1
CCOC(=O)N1CCN(CC(O)COC2CC(C)CCC2C(C)C)CC1 (stereo not drawn)	-1	1	77*	-2	-3	-1
CC[N+]1(CC(O)COC2CC(C)CC(C)(C)C2)CCOCC1 (stereo not drawn)	·	0	·	2	·	1
Cc1ccc(Nc2nc(N)c([N+](=O)[O-])c(NCc3ccco3)n2)cc1C	0	0	72*	-2	-3	0
O=C(COc1ccccc1[N+](=O)[O-])N/N=C/C=C/c1ccco1	-11	0	71*	-3	-11	1
Cc1ccc(/C=C/C(=O)c2ccccc2O)cc1	·	0	·	-2	·	1
Cc1cccc2nc(CSc3ccc(Cl)cc3)cn12	-1	-1	73*	-1	2	0
C[C@@H](C[C@@H](O)[C@H](O)C(C)(C)O)[C@@H]1CC[C@]2(C)C3=CC[C@H]4C(C)(C)C(=O)CC[C@]4(C)[C@H]3CC[C@@]12C	1	56	60*	2	-6	0
CN1/C(=C\C=O)C(C)(C)c2ccccc21	0	2	8	-5	6	0
SMILES	Redox H2O2 prof	zVAD death inh	WT yeast gro inh	TNF death inh	PKD1 kinase inh	PERK inh
CCOC(=O)c1c(N)sc(C(O)(C(F)(F)F)C(F)(F)F)c1-c1ccc(Cl)cc1	0	0	96*	1	-4	-1
NC(=O)c1ccsc1NC(=O)c1ccc(N2CCCC2=O)cc1	-1	13	15	-2	-3	0
Cc1ccc(C)c(Cn2cnc3c(cnn3C(C)(C)C)c2=O)c1	0	0	61*	-1	-21	0
O=C1Nc2ccc(F)cc2C12Nc1ccccc1-c1nnc(SCc3ccccc3F)nc1O2 (stereo not drawn)	-7	0	42	-5	-2	0
C=CCSc1nnc(NC(=O)COc2ccc3ccccc3c2)s1	0	0	86*	0	-12	2
CCCCNC(=O)c1cccc2c(=O)c(C)c(-c3ccccc3)oc12	1	0	12	-3	-12	0
CCCSc1nc(NCc2ccco2)c2c3c(sc2n1)COC(C)(C)C3	1	0	70*	-1	4	-1
COc1cc(Cl)c(C)cc1NC(=O)CN(C)Cc1cccc(OC)c1OC	-2	1	59*	2	3	0
S=c1nc[nH]c2c1sc1nc(-c3ccccc3)c3c(c12)CCCC3	0	-1	97*	-1	-6	0
O=C(O)c1cccc(N/N=C/C2=C(Cl)c3cc(Cl)ccc3SC2)c1	-2	1	94*	0	-1	2
CC(=O)C(Sc1ncnc2sc3c(c12)CCCC3)C(C)=O	0	6	76*	-2	-5	0
COc1ccc(CC(=O)NCC(=O)N/N=C(/C)c2ccco2)cc1	-1	0	8	-1	-4	0
CCN(CCNCC(O)COCc1ccc(Cl)cc1)c1cccc(C)c1 (stereo not drawn)	0	0	62*	7	-1	0
O=c1cc2c(nn1Cc1ccc(F)cc1)-c1ccccc1CC2	1	0	58	1	3	1
CCCCCc1ccc(OCCCC[n+]2ccc(C)cc2)c(CCCCC)c1	0	5	98*	-12	11	0
Cc1ccc(OCc2n[nH]c(=S)n2-c2ccccc2)cc1C	0	0	67*	0	3	0
Cc1nc2cc(NS(=O)(=O)c3c(C)c(C)cc(C)c3C)ccc2s1	0	0	69*	-1	9	-2
CC1CCCCN1CC(=O)Nc1ccccc1Sc1ccccc1 (stereo not drawn)	0	1	23	0	-6	1
CCOc1ccc(-c2nc3n(c(=O)c2C#N)CCCS3)cc1	0	0	-7	0	-10	0
CN(C)c1cc(Cl)c2nonc2c1N	·	1	·	-2	·	2
O=C(Nc1nc(-c2ccc3c(c2)OCO3)cs1)C1CC1	0	76*	-6	8	-2	-1
Cc1ccc(/C(=N\O)c2oc3c(C)c4oc(=O)cc(C)c4cc3c2C)cc1	0	·	70*	-1	-2	-1
COCCCn1c(O)c(/C=C2\N=C(C#N)C(=Nc3ccc(C)cc3)O2)sc1=S	·	-2	·	-19	·	-1
